# Measurements: the supplement of paper PMC8728848
# Shown is part of a subset that was picked to be rich in the strongest signals.
# B1: rCnSL-A (Clitocybe nebularis) (protein)
# chain: VNPNLPGPNDVFVGFRGTNNIVGAIYEKDGIKDTPLNNGADAEMGPGSYITDGLFTARIFASGSAGNNPGTTATVCKIYASGVQWRGAPKGYIPVAYFGNGPTAEQRRQTYLRTLGLPGTAIRFGNLNTNPGQGPTAPRQMVVPPGPLRSLLKASCFPAADTRLPQTLHYFEKRVDWNIITAADSQTWGH
# What was measured:
# Assay in all cases: glycan array binding signal (z-score within array); higher = stronger binding
# Conditions in all cases: glycan notation: IUPAC condensed, linker removed
# [1] = biological target: Fuc(a1-2)Gal
# Procedure, shortened: (§1)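 The Consortium for Functional Glycomics database supplied 3228 glycan arrays, of which those lacking an available protein sequence were dropped. The binding signal, a within-array Z-score, was averaged across arrays of the same protein sequence and across linkers. Negative scores can be read as non-binding.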
# [2] = biological target: Fuc(a1-2)Gal(b1-3)GalNAc(a1-3)[Fuc(a1-2)]Gal(b1-4)Glc
# Procedure, shortened: as §1
# [3] = biological target: Fuc(a1-2)[Gal(a1-3)]Gal(b1-4)GlcNAc(b1-3)[Fuc(a1-2)[Gal(a1-3)]Gal(b1-4)GlcNAc(b1-6)]GalNAc
# Procedure, shortened: as §1
# [4] = biological target: Fuc(a1-2)[Gal(a1-3)]Gal(b1-4)[Fuc(a1-3)]GlcNAc(b1-3)GalNAc
# Procedure, shortened: as §1
# [5] = biological target: Fuc(a1-2)[GalNAc(a1-3)]Gal(b1-3)GlcNAc(b1-6)GalNAc
# Procedure, shortened: as §1
# [6] = biological target: Fuc(a1-2)[GalNAc(a1-3)]Gal(b1-4)GlcNAc(b1-3)Gal(b1-4)GlcNAc(b1-3)Gal(b1-4)GlcNAc
# Procedure, shortened: as §1
# [7] = biological target: Fuc(a1-3)[Gal(b1-4)]GlcNAc(b1-6)GalNAc
# Procedure, shortened: as §1
# [8] = biological target: Fuc(a1-3)[GalNAc(b1-4)]GlcNAc6S
# Procedure, shortened: as §1
# [9] = biological target: Gal(a1-4)Gal(b1-4)Glc
# Procedure, shortened: as §1
# [10] = biological target: Gal(b1-3)Gal(b1-4)GlcNAc
# Procedure, shortened: as §1
# [11] = biological target: Gal(b1-3)GlcNAc(b1-3)Gal(b1-4)GlcNAc(b1-2)[Gal(b1-3)GlcNAc(b1-3)Gal(b1-4)GlcNAc(b1-6)]Man(a1-6)[Gal(b1-3)GlcNAc(b1-3)Gal(b1-4)GlcNAc(b1-2)Man(a1-3)]Man(b1-4)GlcNAc(b1-4)[Fuc(a1-6)]GlcNAc
# Procedure, shortened: as §1
# [12] = biological target: Gal(b1-3)GlcNAc(b1-3)Gal(b1-4)GlcNAc(b1-3)Gal(b1-4)GlcNAc(b1-2)[Gal(b1-3)GlcNAc(b1-3)Gal(b1-4)GlcNAc(b1-3)Gal(b1-4)GlcNAc(b1-6)]Man(a1-6)[Gal(b1-3)GlcNAc(b1-3)Gal(b1-4)GlcNAc(b1-3)Gal(b1-4)GlcNAc(b1-2)Man(a1-3)]Man(b1-4)GlcNAc(b1-4)[Fuc(a1-6)]GlcNAc
# Procedure, shortened: as §1
# [13] = biological target: Gal(b1-4)GlcNAc(b1-2)Man(a1-3)[Gal(b1-4)GlcNAc(b1-2)Man(a1-6)]Man(b1-4)GlcNAc(b1-4)GlcNAc
# Procedure, shortened: as §1
# [14] = biological target: Gal(b1-4)GlcNAc(b1-2)[Gal(b1-4)GlcNAc(b1-4)]Man(a1-3)[Gal(b1-4)GlcNAc(b1-2)Man(a1-6)]Man(b1-4)GlcNAc(b1-4)GlcNAc
# Procedure, shortened: as §1
# [15] = biological target: Gal(b1-4)GlcNAc(b1-3)Gal(b1-4)GlcNAc(b1-2)[Gal(b1-4)GlcNAc(b1-3)Gal(b1-4)GlcNAc(b1-6)]Man(a1-6)[Gal(b1-4)GlcNAc(b1-3)Gal(b1-4)GlcNAc(b1-2)Man(a1-3)]Man(b1-4)GlcNAc(b1-4)[Fuc(a1-6)]GlcNAc
# Procedure, shortened: as §1
# [16] = biological target: Gal(b1-4)GlcNAc(b1-3)Gal(b1-4)GlcNAc(b1-3)Gal(b1-4)GlcNAc(b1-2)[Gal(b1-4)GlcNAc(b1-3)Gal(b1-4)GlcNAc(b1-3)Gal(b1-4)GlcNAc(b1-6)]Man(a1-6)[Gal(b1-4)GlcNAc(b1-3)Gal(b1-4)GlcNAc(b1-3)Gal(b1-4)GlcNAc(b1-2)Man(a1-3)]Man(b1-4)GlcNAc(b1-4)[Fuc(a1-6)]GlcNAc
# Procedure, shortened: as §1
# [17] = biological target: Gal(b1-4)GlcNAc(b1-3)Gal(b1-4)GlcNAc(b1-3)Gal(b1-4)GlcNAc(b1-3)Gal(b1-4)GlcNAc(b1-2)Man(a1-3)[Gal(b1-4)GlcNAc(b1-3)Gal(b1-4)GlcNAc(b1-3)Gal(b1-4)GlcNAc(b1-3)Gal(b1-4)GlcNAc(b1-2)Man(a1-6)]Man(b1-4)GlcNAc(b1-4)GlcNAc
# Procedure, shortened: as §1
# [18] = biological target: Gal(b1-4)GlcNAc(b1-3)Gal(b1-4)GlcNAc(b1-3)Gal(b1-4)GlcNAc(b1-3)Gal(b1-4)GlcNAc(b1-2)Man(a1-3)[Gal(b1-4)GlcNAc(b1-3)Gal(b1-4)GlcNAc(b1-3)Gal(b1-4)GlcNAc(b1-3)Gal(b1-4)GlcNAc(b1-2)Man(a1-6)]Man(b1-4)GlcNAc(b1-4)[Fuc(a1-6)]GlcNAc
# Procedure, shortened: as §1
# [19] = biological target: Gal(b1-4)GlcNAc(b1-3)Gal(b1-4)GlcNAc(b1-3)Gal(b1-4)GlcNAc(b1-3)Gal(b1-4)GlcNAc(b1-2)[Gal(b1-4)GlcNAc(b1-3)Gal(b1-4)GlcNAc(b1-3)Gal(b1-4)GlcNAc(b1-3)Gal(b1-4)GlcNAc(b1-6)]Man(a1-6)[Gal(b1-4)GlcNAc(b1-3)Gal(b1-4)GlcNAc(b1-3)Gal(b1-4)GlcNAc(b1-3)Gal(b1-4)GlcNAc(b1-2)Man(a1-3)]Man(b1-4)GlcNAc(b1-4)[Fuc(a1-6)]GlcNAc
# Procedure, shortened: as §1
# [20] = biological target: Gal(b1-4)GlcNAc(b1-3)Gal(b1-4)GlcNAc(b1-3)Gal(b1-4)GlcNAc(b1-3)Gal(b1-4)GlcNAc(b1-3)Gal(b1-4)GlcNAc(b1-2)Man(a1-3)[Gal(b1-4)GlcNAc(b1-3)Gal(b1-4)GlcNAc(b1-3)Gal(b1-4)GlcNAc(b1-3)Gal(b1-4)GlcNAc(b1-3)Gal(b1-4)GlcNAc(b1-2)Man(a1-6)]Man(b1-4)GlcNAc(b1-4)GlcNAc
# Procedure, shortened: as §1
# [21] = biological target: Gal(b1-4)GlcNAc(b1-3)Gal(b1-4)GlcNAc(b1-3)Gal(b1-4)GlcNAc(b1-3)Gal(b1-4)GlcNAc(b1-3)Gal(b1-4)GlcNAc(b1-2)Man(a1-3)[Gal(b1-4)GlcNAc(b1-3)Gal(b1-4)GlcNAc(b1-3)Gal(b1-4)GlcNAc(b1-3)Gal(b1-4)GlcNAc(b1-3)Gal(b1-4)GlcNAc(b1-2)Man(a1-6)]Man(b1-4)GlcNAc(b1-4)[Fuc(a1-6)]GlcNAc
# Procedure, shortened: as §1
# [22] = biological target: Gal(b1-4)GlcNAc(b1-3)Gal(b1-4)GlcNAc(b1-3)Gal(b1-4)GlcNAc(b1-3)Gal(b1-4)GlcNAc(b1-3)Gal(b1-4)GlcNAc(b1-2)[Gal(b1-4)GlcNAc(b1-3)Gal(b1-4)GlcNAc(b1-3)Gal(b1-4)GlcNAc(b1-3)Gal(b1-4)GlcNAc(b1-3)Gal(b1-4)GlcNAc(b1-6)]Man(a1-6)[Gal(b1-4)GlcNAc(b1-3)Gal(b1-4)GlcNAc(b1-3)Gal(b1-4)GlcNAc(b1-3)Gal(b1-4)GlcNAc(b1-3)Gal(b1-4)GlcNAc(b1-2)Man(a1-3)]Man(b1-4)GlcNAc(b1-4)[Fuc(a1-6)]GlcNAc
# Procedure, shortened: as §1
binder,measurement,setting,value
B1,glycan array binding signal (z-score),[1],-0.225
same,glycan array binding signal (z-score),[2],-0.137
same,glycan array binding signal (z-score),[3],-0.176
same,glycan array binding signal (z-score),[4],-0.339
same,glycan array binding signal (z-score),[5],-0.306
same,glycan array binding signal (z-score),[6],-0.002
same,glycan array binding signal (z-score),[7],-0.093
same,glycan array binding signal (z-score),[8],-0.255
same,glycan array binding signal (z-score),[9],-0.211
same,glycan array binding signal (z-score),[10],-0.132
same,glycan array binding signal (z-score),[11],1.95
same,glycan array binding signal (z-score),[12],3.37
same,glycan array binding signal (z-score),[13],-0.203
same,glycan array binding signal (z-score),[14],2.67
same,glycan array binding signal (z-score),[15],3.11
same,glycan array binding signal (z-score),[16],5.46
same,glycan array binding signal (z-score),[17],8.55
same,glycan array binding signal (z-score),[18],2.68
same,glycan array binding signal (z-score),[19],10.3
same,glycan array binding signal (z-score),[20],2.36
same,glycan array binding signal (z-score),[21],5.05
same,glycan array binding signal (z-score),[22],13.6
